# Laboratory results: article PMC11062922 (Nature Chemical Biology, 2023)
# Where two headings read alike, the source gives them in different places.
# Tests used:
# Design in all cases: species or system human, MV4-11 + K-562 + COLO205 + SK-N-BE2 + OVCAR-8
# CDK7 = settings: read-out: apparent Kd, n = 1
# ERCC2 = settings: read-out: apparent Kd, n = 1
# FER = settings: read-out: apparent Kd, n = 1
# FLT3 = settings: read-out: apparent Kd, n = 1
# PLK4 = settings: read-out: apparent Kd, n = 1
# PRKAA1 = settings: read-out: apparent Kd, n = 1
# PRKCD = settings: read-out: apparent Kd, n = 1
# PRKCQ = settings: read-out: apparent Kd, n = 1
# PTK2B = settings: read-out: apparent Kd, n = 1
# PTK2 = settings: read-out: apparent Kd, n = 1
# RPS6KA6 = settings: read-out: apparent Kd, n = 1
# STK10 = settings: read-out: apparent Kd, n = 1
# TNK2 = settings: read-out: apparent Kd, n = 1
# DYRK1A = settings: read-out: apparent Kd, compound concentrations: 100 nM and 1000 nM (sheet 'Samples'), n = 1
# LATS1 = settings: read-out: apparent Kd, compound concentrations: 100 nM and 1000 nM (sheet 'Samples'), n = 1
# MARK4 = settings: read-out: apparent Kd, compound concentrations: 100 nM and 1000 nM (sheet 'Samples'), n = 1
# MYLK3 = settings: read-out: apparent Kd, compound concentrations: 100 nM and 1000 nM (sheet 'Samples'), n = 1
# CDKL5 = settings: read-out: apparent Kd; compound concentrations: 100 nM and 1000 nM (sheet 'Samples'), CATDS: 8.2845593333633408E-3; n = 1
# PRKD2 = settings: read-out: apparent Kd; compound concentrations: 100 nM and 1000 nM (sheet 'Samples'), CATDS: 8.2429468538409798E-3; n = 1
# PRKD3 = settings: read-out: apparent Kd, n = 1
# [1] = compound concentrations:100 nM and 1000 nM (sheet 'Samples')
compound,measurement,setting,value
Cl.Cl.NCC(C(=O)Nc1cc(Br)c(-c2ccnc3[nH]ccc23)s1)c1ccccc1.NCC(C(=O)Nc1cc(Br)c(-c2ccnc3[nH]ccc23)s1)c1ccccc1 (stereo not shown) [GSK1269851A],potency estimated from few doses,CDK7; [1],44.7 nM
same,potency estimated from few doses,ERCC2; [1],37.5 nM
same,potency estimated from few doses,FER; [1],56.2 nM
same,potency estimated from few doses,FLT3; [1],1450 nM
same,potency estimated from few doses,PLK4; [1],523 nM
same,potency estimated from few doses,PRKAA1; [1],548 nM
same,potency estimated from few doses,PRKCD; [1],2130 nM
same,potency estimated from few doses,PRKCQ; [1],1130 nM
same,potency estimated from few doses,PTK2B; [1],63.1 nM
same,potency estimated from few doses,PTK2; [1],422 nM
same,potency estimated from few doses,RPS6KA6; [1],364 nM
same,potency estimated from few doses,STK10; [1],2030 nM
same,potency estimated from few doses,TNK2; [1],46.6 nM
COc1ccc(Nc2ncc(C#N)c(Nc3ccccc3C(N)=O)n2)cc1N1CCN(C)CC1.Cl [GSK1558669A],potency estimated from few doses,DYRK1A; CATDS: 6.6106373934709103E-3,954 nM
same,potency estimated from few doses,"FER; compound concentrations: 100 nM and 1000 nM (sheet 'Samples'), CATDS: 1.1172004845485001E-2",137 nM
same,potency estimated from few doses,"FLT3; compound concentrations: 100 nM and 1000 nM (sheet 'Samples'), CATDS: 2.0604812795468701E-2",35.1 nM
same,potency estimated from few doses,LATS1; CATDS: 9.7361630406248897E-3,205 nM
same,potency estimated from few doses,MARK4; CATDS: 1.5249165601859399E-2,64.4 nM
same,potency estimated from few doses,MYLK3; CATDS: 2.6075418388892199E-2,23.1 nM
same,potency estimated from few doses,"PLK4; compound concentrations: 100 nM and 1000 nM (sheet 'Samples'), CATDS: 7.9359519159901901E-3",415 nM
same,potency estimated from few doses,"PRKAA1; compound concentrations: 100 nM and 1000 nM (sheet 'Samples'), CATDS: 2.0149023571651901E-2",36.6 nM
same,potency estimated from few doses,"PTK2B; compound concentrations: 100 nM and 1000 nM (sheet 'Samples'), CATDS: 1.3529380969040701E-2",84.5 nM
same,potency estimated from few doses,"PTK2; compound concentrations: 100 nM and 1000 nM (sheet 'Samples'), CATDS: 4.75918589440152E-2",9.26 nM
same,potency estimated from few doses,"RPS6KA6; compound concentrations: 100 nM and 1000 nM (sheet 'Samples'), CATDS: 2.0856200348519E-2",34.3 nM
same,potency estimated from few doses,"STK10; compound concentrations: 100 nM and 1000 nM (sheet 'Samples'), CATDS: 1.0596963300075399E-2",159 nM
O=C1N=C(NCCc2ccc(Cl)cc2)S/C1=C\c1ccc2ncccc2c1 [RO4498479-000],potency estimated from few doses,"CDK7; compound concentrations: 100 nM and 1000 nM (sheet 'Samples'), CATDS: 2.4350372788697498E-2",119 nM
same,potency estimated from few doses,CDKL5,909 nM
same,potency estimated from few doses,"ERCC2; compound concentrations: 100 nM and 1000 nM (sheet 'Samples'), CATDS: 2.1515421316076401E-2",142 nM
same,potency estimated from few doses,"FER; compound concentrations: 100 nM and 1000 nM (sheet 'Samples'), CATDS: 1.93209734431329E-2",166 nM
same,potency estimated from few doses,"FLT3; compound concentrations: 100 nM and 1000 nM (sheet 'Samples'), CATDS: 1.0367577324715899E-2",511 nM
same,potency estimated from few doses,LATS1; CATDS: 9.9630845977556094E-3,560 nM
same,potency estimated from few doses,MARK4; CATDS: 9.5723230975851108E-3,617 nM
same,potency estimated from few doses,MYLK3; CATDS: 6.6633165686717103E-3,2040 nM
same,potency estimated from few doses,"PLK4; compound concentrations: 100 nM and 1000 nM (sheet 'Samples'), CATDS: 1.52584065926915E-2",242 nM
same,potency estimated from few doses,"PRKAA1; compound concentrations: 100 nM and 1000 nM (sheet 'Samples'), CATDS: 1.37789233680672E-2",289 nM
same,potency estimated from few doses,"PRKCD; compound concentrations: 100 nM and 1000 nM (sheet 'Samples'), CATDS: 7.1591971083295198E-3",1490 nM
same,potency estimated from few doses,"PRKCQ; compound concentrations: 100 nM and 1000 nM (sheet 'Samples'), CATDS: 7.7984631053202198E-3",1100 nM
same,potency estimated from few doses,PRKD2,923 nM
same,potency estimated from few doses,"PRKD3; compound concentrations: 100 nM and 1000 nM (sheet 'Samples'), CATDS: 8.1476846710640503E-3",956 nM
same,potency estimated from few doses,"PTK2B; compound concentrations: 100 nM and 1000 nM (sheet 'Samples'), CATDS: 1.6323674836543501E-2",216 nM
same,potency estimated from few doses,"PTK2; compound concentrations: 100 nM and 1000 nM (sheet 'Samples'), CATDS: 1.5270520713179201E-2",242 nM
same,potency estimated from few doses,"RPS6KA6; compound concentrations: 100 nM and 1000 nM (sheet 'Samples'), CATDS: 1.4642324519722799E-2",260 nM
same,potency estimated from few doses,"STK10; compound concentrations: 100 nM and 1000 nM (sheet 'Samples'), CATDS: 8.8639953478003106E-3",751 nM
same,potency estimated from few doses,"TNK2; compound concentrations: 100 nM and 1000 nM (sheet 'Samples'), CATDS: 1.88242032678454E-2",173 nM
CONC1=NC(=O)/C(=C/c2ccc3ncccc3c2)S1 [RO4613269-000],potency estimated from few doses,DYRK1A; CATDS: 0.14801064181583801,1100 nM
Cc1ccc2c(-c3ccncc3)c(-c3ccc(F)cc3)nn2c1.Cl [GW461484A],potency estimated from few doses,CDK7; [1],288 nM
same,potency estimated from few doses,ERCC2; [1],214 nM
same,potency estimated from few doses,FER; [1],259 nM
same,potency estimated from few doses,PLK4; [1],428 nM
same,potency estimated from few doses,PRKAA1; [1],773 nM
same,potency estimated from few doses,PRKD3; [1],2110 nM
same,potency estimated from few doses,PTK2B; [1],354 nM
same,potency estimated from few doses,PTK2; [1],462 nM
same,potency estimated from few doses,RPS6KA6; [1],248 nM
same,potency estimated from few doses,TNK2; [1],328 nM
CN(c1ccc(NC(=O)Nc2cccc(Cl)c2)cc1)c1ccnc(N)n1.Cl [GW830707A],potency estimated from few doses,"CDK7; compound concentrations: 100 nM and 1000 nM (sheet 'Samples'), CATDS: 2.70910980037193E-2",25.3 nM
same,potency estimated from few doses,"ERCC2; compound concentrations: 100 nM and 1000 nM (sheet 'Samples'), CATDS: 2.8634029570059099E-2",22.5 nM
same,potency estimated from few doses,"FER; compound concentrations: 100 nM and 1000 nM (sheet 'Samples'), CATDS: 3.09824946210665E-2",19.3 nM
same,potency estimated from few doses,"PRKAA1; compound concentrations: 100 nM and 1000 nM (sheet 'Samples'), CATDS: 2.0241658974681501E-2",51.3 nM
same,potency estimated from few doses,"PTK2B; compound concentrations: 100 nM and 1000 nM (sheet 'Samples'), CATDS: 2.3206005567305101E-2",35.9 nM
same,potency estimated from few doses,"PTK2; compound concentrations: 100 nM and 1000 nM (sheet 'Samples'), CATDS: 2.6556868558213102E-2",26.4 nM
same,potency estimated from few doses,"RPS6KA6; compound concentrations: 100 nM and 1000 nM (sheet 'Samples'), CATDS: 2.8909241119288599E-2",22.1 nM
same,potency estimated from few doses,"TNK2; compound concentrations: 100 nM and 1000 nM (sheet 'Samples'), CATDS: 3.7589632297420301E-2",13.5 nM
Cc1ccc(Nc2ccnc(Nc3ccc4c(c3)CS(=O)(=O)C4)n2)cc1O.Cl [GW579362A],potency estimated from few doses,"STK10; compound concentrations: 100 nM and 1000 nM (sheet 'Samples'), CATDS: 3.2691719677524503E-2",950 nM
